In ChEMBL document CHEMBL5308504, “Tm Shift (DSF) assay results for EUbOPEN Chemogenomics Library” (2023):

Tests used:
Settings in all cases: Compound concentration 20.0 uM, Protein concentration 2.0 uM, Result type QC Liability
[1] = biological target: Tyrosine-protein kinase ABL1 (Homo sapiens) (UniProt P00519)
[2] = biological target: Cyclin-dependent kinase 2 (Homo sapiens) (UniProt P24941)
[3] = biological target: Casein kinase I isoform delta (Homo sapiens) (UniProt P48730)
[4] = biological target: Glycogen synthase kinase-3 beta (Homo sapiens) (UniProt P49841)
[5] = biological target: Mitogen-activated protein kinase 1 (Homo sapiens) (UniProt P28482)
[6] = biological target: T1, Aurora kinase A (Homo sapiens) (UniProt O14965)
T1 sequence (whole entry): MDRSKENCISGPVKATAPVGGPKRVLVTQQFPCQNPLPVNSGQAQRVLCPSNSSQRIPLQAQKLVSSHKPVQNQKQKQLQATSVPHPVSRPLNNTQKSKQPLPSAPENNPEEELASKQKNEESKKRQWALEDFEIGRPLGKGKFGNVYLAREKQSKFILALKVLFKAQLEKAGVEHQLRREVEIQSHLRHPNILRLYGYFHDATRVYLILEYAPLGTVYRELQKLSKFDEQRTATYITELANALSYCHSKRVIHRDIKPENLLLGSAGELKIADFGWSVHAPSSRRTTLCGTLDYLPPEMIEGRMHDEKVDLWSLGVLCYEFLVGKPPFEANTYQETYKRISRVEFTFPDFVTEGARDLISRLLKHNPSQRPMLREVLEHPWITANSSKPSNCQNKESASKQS

Chain of Casein kinase I isoform delta (Homo sapiens) (P48730 whole entry, looked up, canonical isoform): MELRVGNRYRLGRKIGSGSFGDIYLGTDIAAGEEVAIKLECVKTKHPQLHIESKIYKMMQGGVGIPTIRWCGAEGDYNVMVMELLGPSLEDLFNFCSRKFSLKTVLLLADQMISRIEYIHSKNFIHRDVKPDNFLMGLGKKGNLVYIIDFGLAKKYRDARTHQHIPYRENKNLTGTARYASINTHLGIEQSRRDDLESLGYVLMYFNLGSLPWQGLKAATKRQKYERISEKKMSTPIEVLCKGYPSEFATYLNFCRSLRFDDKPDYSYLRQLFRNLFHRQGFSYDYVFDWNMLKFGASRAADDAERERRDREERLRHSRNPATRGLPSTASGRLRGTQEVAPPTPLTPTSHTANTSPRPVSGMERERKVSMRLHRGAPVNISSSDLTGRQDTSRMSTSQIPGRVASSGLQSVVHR
Chain of Mitogen-activated protein kinase 1 (Homo sapiens) (P28482 whole entry): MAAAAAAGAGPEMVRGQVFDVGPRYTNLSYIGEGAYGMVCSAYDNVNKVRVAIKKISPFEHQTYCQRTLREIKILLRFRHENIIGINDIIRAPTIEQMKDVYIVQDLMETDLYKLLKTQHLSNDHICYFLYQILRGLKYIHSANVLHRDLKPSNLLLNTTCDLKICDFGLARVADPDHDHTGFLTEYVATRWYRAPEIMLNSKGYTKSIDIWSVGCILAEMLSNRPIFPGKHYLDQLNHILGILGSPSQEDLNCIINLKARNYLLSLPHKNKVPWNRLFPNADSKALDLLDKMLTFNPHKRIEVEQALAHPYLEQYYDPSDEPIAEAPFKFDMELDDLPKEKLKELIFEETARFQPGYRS
Chain of Tyrosine-protein kinase ABL1 (Homo sapiens) (P00519 whole entry): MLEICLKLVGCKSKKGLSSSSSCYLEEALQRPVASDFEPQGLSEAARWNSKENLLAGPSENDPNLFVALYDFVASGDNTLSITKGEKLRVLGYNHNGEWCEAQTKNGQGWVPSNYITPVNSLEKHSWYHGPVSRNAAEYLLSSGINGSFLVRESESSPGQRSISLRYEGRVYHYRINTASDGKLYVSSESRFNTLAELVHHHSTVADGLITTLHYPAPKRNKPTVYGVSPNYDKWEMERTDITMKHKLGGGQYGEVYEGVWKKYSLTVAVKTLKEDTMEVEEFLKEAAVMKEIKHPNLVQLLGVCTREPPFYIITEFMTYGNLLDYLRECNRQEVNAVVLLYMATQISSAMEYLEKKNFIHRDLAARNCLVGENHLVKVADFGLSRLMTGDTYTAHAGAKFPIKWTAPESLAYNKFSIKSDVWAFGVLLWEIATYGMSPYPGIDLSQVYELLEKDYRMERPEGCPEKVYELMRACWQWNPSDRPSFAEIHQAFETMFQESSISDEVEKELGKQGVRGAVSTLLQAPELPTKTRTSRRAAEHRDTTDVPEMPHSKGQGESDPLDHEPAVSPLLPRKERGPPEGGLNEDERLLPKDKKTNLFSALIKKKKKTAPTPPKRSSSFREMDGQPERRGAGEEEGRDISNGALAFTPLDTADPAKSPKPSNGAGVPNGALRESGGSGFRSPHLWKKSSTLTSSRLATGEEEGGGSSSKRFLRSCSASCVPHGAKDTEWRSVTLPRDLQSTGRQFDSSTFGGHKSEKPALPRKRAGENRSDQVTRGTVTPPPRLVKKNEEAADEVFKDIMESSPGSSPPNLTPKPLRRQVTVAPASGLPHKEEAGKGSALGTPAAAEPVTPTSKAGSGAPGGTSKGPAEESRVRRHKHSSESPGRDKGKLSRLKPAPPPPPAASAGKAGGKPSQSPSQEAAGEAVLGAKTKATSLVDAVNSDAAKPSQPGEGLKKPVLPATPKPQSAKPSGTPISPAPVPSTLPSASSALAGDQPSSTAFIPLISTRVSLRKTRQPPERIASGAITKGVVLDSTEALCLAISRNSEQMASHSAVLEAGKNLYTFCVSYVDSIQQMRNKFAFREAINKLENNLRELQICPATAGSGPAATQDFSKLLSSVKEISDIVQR
Chain of Glycogen synthase kinase-3 beta (Homo sapiens) (P49841 whole entry, looked up): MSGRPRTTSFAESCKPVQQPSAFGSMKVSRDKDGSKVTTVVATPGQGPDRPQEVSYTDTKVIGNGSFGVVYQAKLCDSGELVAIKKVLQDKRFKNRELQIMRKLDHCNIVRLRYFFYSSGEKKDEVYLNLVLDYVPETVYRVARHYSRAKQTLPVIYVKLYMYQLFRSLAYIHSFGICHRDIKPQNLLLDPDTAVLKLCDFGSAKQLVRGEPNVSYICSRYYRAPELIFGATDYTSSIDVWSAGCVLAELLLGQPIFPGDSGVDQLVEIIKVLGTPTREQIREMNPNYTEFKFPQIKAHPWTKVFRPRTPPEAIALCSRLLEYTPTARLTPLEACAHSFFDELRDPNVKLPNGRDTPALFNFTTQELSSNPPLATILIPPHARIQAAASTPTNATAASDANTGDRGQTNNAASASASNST

Row | SMILES | ΔTm [1] [°C] | ΔTm [2] [°C] | ΔTm [3] [°C] | ΔTm [4] [°C] | ΔTm [5] [°C] | ΔTm [6] [°C]
1 | Cn1ccc(Cn2cnc(-c3ccc(F)cc3)c2-c2ccnc3[nH]ccc23)n1 | 0.71 | 0.42 | 6.32 | -0.53 | 0.21 | -0.97
2 | COc1cc(O)c(C(CC(=O)N2C[C@H](C)C[C@H](C)C2)c2ccc3c(c2)OCO3)c(OC)c1 (stereo partly drawn) | 4.29 | 0.29 | 0.17 | 1 | 0.25 | 0.33
3 | COc1cc(-c2cn(C)c(=O)c3cnccc23)c(OC)cc1CN(C)C | 0.49 | 0.53 | 0.06 | 0.1 | -0.12 | -0.18
4 | COc1ccc(Br)cc1S(=O)(=O)NC(=O)/C=C/c1cc(Cl)ccc1Cc1ccc2ccccc2c1 | -0.6 | -1.22 | -6.17 | -2.44 | -4.21 | -3.37
5 | C[C@H](CCC(=O)O)[C@H]1CC[C@H]2[C@@H]3CC[C@@H]4C[C@H](O)CC[C@]4(C)[C@H]3C[C@H](O)[C@]12C | -0.07 | 0.15 | 0.54 | -0.7 | 0.2 | -0.62
6 | C=CC[C@@H]1/C=C(\C)C[C@H](C)C[C@H](OC)[C@H]2O[C@@](O)(C(=O)C(=O)N3CCCC[C@H]3C(=O)O[C@H](/C(C)=C/[C@@H]3CC[C@@H](O)[C@H](OC)C3)[C@H](C)[C@@H](O)CC1=O)[C@H](C)C[C@@H]2OC | -0.14 | -0.14 | -0.31 | 0.01 | -1.81 | -0.2
7 | COCCc1ccc(-c2c(C)nc3c(N4CCOCC4)ccnn23)cn1 | 0.28 | 0.2 | 0.24 | -0.61 | 0.69 | 0.4
8 | Cc1nsc(Nc2cnc(C(F)(F)F)cn2)c1C(=O)Nc1ccc(O[C@H]2CCCN(CC(F)(F)F)C2)nc1 | 0.72 | 1.68 | 0 | -3.09 | 0 | 2.24
9 | O=C(Cc1ccccc1[N+](=O)[O-])Nc1ccc(-c2ccc(C(O)(C(F)(F)F)C(F)(F)F)cc2F)cc1 | 0.67 | 2.11 | -0.86 | -0.71 | -0.87 | -1.59
10 | C[C@@H]1C[C@H](C)CN(c2ncc(Cl)c(Nc3ccc4c(c3)cc(OC(C)(C)C(=O)O)c(=O)n4C)n2)C1 | -0.58 | 0.18 | -0.08 | -1.47 | 0.14 | 0.18
11 | Cn1cc(-c2ccc(N(C(=O)NCc3ccccc3)[C@H]3CC[C@H](Nc4ccc(C#N)cn4)CC3)cc2)ccc1=O | 0.13 | 0.7 | 0.29 | 0.01 | -0.4 | -0.15
12 | CCCCC[C@H](O)/C=C/[C@H]1[C@H](O)CC(=O)[C@@H]1CCCCCCC(=O)O | 0.19 | 0.43 | 0.1 | -0.48 | 0.29 | -0.09
13 | CC(C)NC(=O)[C@H]1CCC[C@H]1Nc1nc(Nc2ccc(CN(C)C)cc2)ncc1Br | 6.63 | 1.87 | 0.87 | 0.23 | 1.81 | 14.5
